Assay results from PubChem BioAssay (NCATS).
Where “and” joins values, the source holds several entries; their conditions need not be identical. Identical values can stand only once. Results filed as inconclusive are left out. The source holds several records for some structures; these can differ, active in one and inactive in another. Calls of active or inactive are those of the source. The call rests on the fitted dose curve; in most records, active means well fitted curve in the direction sought with a large enough effect; inconclusive means small, poorly fitted or top-dose-only effect, or another doubt; inactive means no such curve, though single readings can be large; an effect the other way counts as inactive or inconclusive.

Assays:
[1] = Viability qHTS for spleen associated tyrosine kinase inhibitor (SYKi) drug resistant MV4-11 cells (AID 1963824); further: nearly all actives have a fitted effect of over 35% in size
Procedure, shortened: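 SYK inhibitor-resistant MV4-11 AML cells, 500 per well, added to predispensed compounds and incubated 72 hr at 37 C, 5% CO2. Viability measured by CellTiter-Glo luminescence after 10 min at room temperature.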

[2] = Quantitative highthroughput screen to assess conditional lethalithy of NOMO1 cells grown in RPMI1640 with untreated serum (RPMI+s) (AID 1963876); further: nearly all actives have a fitted effect of over 35% in size;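 on Viability: 100% = DMSO wells and 0% = empty wells without cells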
Procedure, shortened: (§1)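 Each medium arm—HPLM with 10% dialyzed FBS, or RPMI1640 with 5 mM glucose and 10% untreated or dialyzed FBS—was screened against an 11-point, 3-fold compound titration for 48 h at 37 °C, with CellTiter-Glo luminescence as endpoint.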

[3] = Quantitative highthroughput screen to assess conditional lethalithy of NOMO1 cells grown in RPMI1640 with dialyzed fetal bovine serum (RPMI+ds) (AID 1963877); further: nearly all actives have a fitted effect of over 30% in size;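 on Viability: series mostly up to about 46 µM; 100% = DMSO control wells and 0% = empty wells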
Procedure, shortened: as §1

[4] = Quantitative highthroughput screen to assess conditional lethalithy of P12 Ichikawa cells grown in Human Plasma-Like Medium with dialyzed fetal bovine serum (HPLM+ds) (AID 1963879); conditions: Potency: viability; further: nearly all actives have a fitted effect of over 35% in size; on Viability: series mostly up to about 46 µM
Procedure, shortened: as §1

[5] = Quantitative highthroughput screen to assess conditional lethalithy of P12 Ichikawa cells grown in RPMI1640 with dialyzed fetal bovine serum (RPMI+ds) (AID 1963880); conditions: Potency: P12-Ichikawa viability; further: nearly all actives have a fitted effect of over 35% in size;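 on Viability: 100% = DMSO wells and 0% = empty wells on each plate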
Procedure, shortened: as §1

[6] = Quantitative highthroughput screen to assess conditional lethalithy of P12 Ichikawa cells grown in RPMI1640 with untreated serum (RPMI+s) (AID 1963881); conditions: Potency: viability; further: nearly all actives have a fitted effect of over 35% in size;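 on Viability: series mostly up to about 46 µM; 100% = DMSO wells and 0% = empty wells without cells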
Procedure, shortened: as §1

[7] = Quantitative highthroughput screen to assess conditional lethalithy of SEM cells grown in Human Plasma-Like Medium with dialyzed fetal bovine serum (HPLM+ds) (AID 1963882); further: nearly all actives have a fitted effect of over 35% in size; on Viability: series mostly up to about 46 µM
Procedure, shortened: as §1

[8] = Quantitative highthroughput screen to assess conditional lethalithy of SEM cells grown in RPMI1640 with unreated serum (RPMI+s) (AID 1963883); further: nearly all actives have a fitted effect of over 35% in size;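 on Viability: 100% = DMSO wells and 0% = empty wells without cells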
Procedure, shortened: as §1

[9] = Quantitative highthroughput screen to assess conditional lethalithy of SEM cells grown in RPMI1640 with dialyzed fetal bovine serum (RPMI+ds) (AID 1963884); further: nearly all actives have a fitted effect of over 35% in size;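 on Viability: series mostly up to about 46 µM; 100% = DMSO control wells and 0% = empty wells without cells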
Procedure, shortened: as §1

[10] = Quantitative highthroughput screen to assess conditional lethalithy of NOMO1 cells grown in Human Plasma-Like Medium with dialyzed fetal bovine serum (HPLM+ds) (AID 1963878); further: nearly all actives have a fitted effect of over 35% in size;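 on Viability: 100% = DMSO wells and 0% = empty wells on each plate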
Procedure, shortened: as §1

[11] = Cellular viability qHTS for adrenocortical cancer (ACC) cell line SW-13 (AID 1963989); conditions: SW-13 ACC cells viability, CellTiter-Glo, 48 h; activity (max response): stronger effect = lower value; further: nearly all actives have a fitted effect of over 65% in size;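 on activity (max response): cells grown in serum-free medium with ITS supplement; on the % scale 0 is the no-effect control and ±100 the full control effect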
Procedure, shortened: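 Here, serum-free SW-13 cultures were dosed up to 46 uM. Following 48 h, ATP-dependent luminescence (CellTiter-Glo) reported viable cells, and logistic modeling produced IC50 values.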

[12] = Cellular viability qHTS for adrenocortical cancer (ACC) cell line NCI-H295R (AID 1963990); further: nearly all actives have a fitted effect of over 60% in size
Procedure, shortened: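 Viability of NCI-H295R after 48 h of treatment (final up to 46 uM) measured through cellular ATP luminescence.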
Potency means the concentration at half of the fitted maximal effect.

Row | Compound | Potency [1] | Potency [2] | Potency [3] | Potency [4] | Potency [5] | Potency [6] | Potency [7] | Potency [8] | Potency [9] | Potency [10] | Potency [11] | Potency [12] | activity (max response) [11]
1 | CN(Cc1cc(Br)cc(Br)c1N)C1CCCCC1 | 10.6 µM (active) | inactive | inactive | inactive | inactive | inactive | inactive | inactive | inactive |  |  |  | 
2 | Cc1cc(CN2CCN(c3c(Br)cnc4nc(-c5ccc(N6CCN(C)CC6)cc5)[nH]c34)CC2)no1 | 29.1 nM (active) and 105 nM (active) | inactive | 1.05 µM (active) | 1.05 µM (active) |  | 0.935 µM (active) | 0.935 µM (active) | 0.743 µM (active) |  | 16.6 µM (active) | 31.6 µM (active) | 28.2 µM (active) | 
3 | CC(C)(C)C(=O)OCOP(=O)(COCCn1cnc2c(N)ncnc21)OCOC(=O)C(C)(C)C | 944 nM (active) and 411 nM (active) | 0.235 µM (active) | 0.418 µM (active) | 0.526 µM (active) |  | 0.332 µM (active) | 0.469 µM (active) | 0.105 µM (active) | 0.105 µM (active) | 1.18 µM (active) |  |  | 
4 | Cc1cccc(-c2nn(C(=S)Nc3ccccc3)cc2-c2ccnc3ccccc23)n1 | 18.6 µM (active) | inactive | inactive |  |  | inactive | inactive |  |  | inactive |  | inactive | 
5 | Cc1cc(Nc2ncc3c(n2)N(C)C(=O)N(c2cc(NC(=O)c4cccc(C(F)(F)F)c4)ccc2C)C3)n(C)n1 | 0.0295 µM (active) | 1.66 µM (active) | 1.18 µM (active) | 16.6 µM (active) |  | 5.9 µM (active) | 0.469 µM (active) | 0.372 µM (active) |  | 1.18 µM (active) | 0.355 µM (active) | 1.26 µM (active) | 
6 | CC(=O)SCC(Cc1ccccc1)C(=O)NCC(=O)OCc1ccccc1 (stereo unspecified) | 20.9 µM (active) | 6.62 µM (active) | 6.62 µM (active) | 18.7 µM (active) |  |  |  | inactive | inactive | 5.9 µM (active) |  | inactive | 
7 | O=C(NOC[C@H](O)CO)c1ccc(F)c(F)c1Nc1ccc(I)cc1F | 0.164 µM (active) | 0.187 µM (active) | 0.0332 µM (active) |  |  |  | 7.43 µM (active) | 11.8 µM (active) | 11.8 µM (active) | 0.148 µM (active) |  |  | 
8 | OC(CCN1CCCCC1)(c1ccccc1)C1CC2C=CC1C2 (stereo unspecified) | inactive and 16.6 µM (active) | inactive | inactive | inactive | inactive | inactive | inactive | inactive | inactive |  |  |  | -4.13% (inactive) and -26% (inactive)
9 | O=C(Nc1nc2ccccc2n1CCN1CCOCC1)c1cccc([N+](=O)[O-])c1 | 2.63 µM (active) | inactive | inactive | inactive | inactive |  | inactive | inactive | inactive | inactive |  | inactive | 3.94% (inactive)
10 | Clc1ccc(COC(Cn2ccnc2)c2ccc(Cl)cc2Cl)c(Cl)c1 (stereo unspecified) | 11.8 µM (active) | inactive | inactive |  |  |  | inactive |  |  | inactive | 17.8 µM (active) | 10 µM (active) | 
11 | COC(=O)N1CC2(CC2)C[C@H](C(=O)NO)[C@H]1C(=O)N1CCN(c2ccccc2)CC1 | inactive | 0.524 µM (active) | 3.31 µM (active) | 0.331 µM (active) | 1.05 µM (active) |  | 1.17 µM (active) |  | 0.66 µM (active) | 0.295 µM (active) |  | inactive | -14.2% (inactive)
12 | N#CC(c1ccc(Cl)cc1)c1c(Cl)cc(-n2ncc(=O)[nH]c2=O)cc1Cl (stereo unspecified) | 26.3 µM (active) | inactive | inactive |  |  | inactive | inactive | inactive | inactive | inactive |  |  | 
13 | CCOC(=O)c1c(C)n(C)c2ccc(O)cc12 | 7.5 µM (active) and inactive | inactive | inactive | inactive |  | inactive | inactive | inactive | inactive | inactive |  | inactive | 5.26% (inactive) and -18.4% (inactive)
14 | CC(C)Oc1ccc2c(=O)c(-c3ccccc3)coc2c1 | 10.6 µM (active) | inactive | inactive | inactive | inactive | inactive | inactive | inactive |  |  |  | inactive | -5.36% (inactive) and 3.78% (inactive)
15 | c1cc(N[C@@H]2CCNC2)nc(-c2cnc3ccc(-c4cn[nH]c4)cn23)c1 | 0.0066 µM (active) | inactive | 5.9 µM (active) |  |  |  |  |  |  |  | 3.98 µM (active) | inactive | 
16 | Cc1c(C)n(Cc2ccc(-c3ccccc3C(=O)O)cc2)c2ccc(C(=O)N[C@@H](C)c3ccc([N+](=O)[O-])cc3)cc12 | 20.9 µM (active) | 9.35 µM (active) | 9.35 µM (active) |  | 10.5 µM (active) |  | inactive | inactive | inactive |  |  |  | 
17 | O=C(Nc1cccc(Nc2ncc(Br)c(NCCc3cnc[nH]3)n2)c1)N1CCCC1 | 0.132 µM (active) | 5.9 µM (active) |  | 0.662 µM (active) |  |  |  |  |  | 2.96 µM (active) |  |  | 
18 | OCCn1cc(-c2cnc3nnn(Cc4ccc5ncccc5c4)c3n2)cn1 | 20.9 µM (active) | inactive | inactive |  | inactive | inactive |  |  |  |  |  | inactive | -4.78% (inactive)
19 | CCCCCCCCCCCCCCCC(=O)O[C@H]1[C@@H](O)[C@@H](O)[C@@H]([C@H](NC(=O)[C@@H]2C[C@@H](CCC)CN2C)[C@H](C)Cl)O[C@@H]1SC | 23.5 µM (active) | 11.8 µM (active) |  | inactive | inactive | inactive | inactive |  | inactive |  |  | inactive | 13.6% (inactive)
20 | Cc1ccc(NC(=O)c2ccc(CN3CCN(C)CC3)cc2)cc1Nc1nc(-c2cccnc2)cs1 | 13 µM (active) and 13.2 µM (active) | inactive |  |  |  |  |  |  |  | 0.372 µM (active) |  | 22.4 µM (active) | 
21 | CC(C)n1cnc2c(NCCCCCCNC(=O)OC(C)(C)C)nc(NCCO)nc21 | 14.8 µM (active) | inactive | inactive |  |  |  | inactive |  |  |  |  | inactive | 
22 | Cc1cc2c(cc1C1(c3ccc(C(=O)O)cn3)CC1)C(C)(C)CCC2(C)C | 0.468 µM (active) | inactive | inactive | inactive | inactive | inactive | inactive | inactive | 0.0662 µM (active) |  |  | inactive | 9.77% (inactive)
23 | Oc1ccc(C2=Cc3ccc(O)cc3OC2)cc1 | 0.366 µM (active) | 9.35 µM (active) |  | 2.96 µM (active) | 2.64 µM (active) | 2.96 µM (active) | 2.96 µM (active) | 3.32 µM (active) | 3.72 µM (active) | 9.35 µM (active) | 7.08 µM (active) |  | 
24 | CCCS(=O)c1ccc2nc(NC(=O)OC)[nH]c2c1 (stereo unspecified) | 23.7 µM (active) and 23.5 µM (active) | 20.9 µM (active) |  |  |  |  |  |  | 9.35 µM (active) | 20.9 µM (active) | 25.1 µM (active) |  | 
25 | C[C@@]1(c2cc(-c3cncnc3)c(F)cc2F)CCSC(N)=N1 | 23.5 µM (active) | 1.66 µM (active) |  | 10.5 µM (active) | 16.6 µM (active) | 11.8 µM (active) |  | 7.43 µM (active) | 16.6 µM (active) | 3.72 µM (active) |  | inactive | -2.1% (inactive)
26 | CC(=O)Oc1ccccc1C(=O)Nc1ncc([N+](=O)[O-])s1 | 11.9 µM (active) and 20.9 µM (active) | inactive | inactive |  |  | inactive |  | inactive | inactive |  |  |  | 7.32% (inactive) and 2.04% (inactive)
